The text below walks through data of PubChem BioAssay (Tox21).

The nature of test [1]: Nuclear factor erythroid 2-related factor 2/antioxidant responsive element (Nrf2/ARE) small molecule agonists: qHTS cell viability counter screen in human keratinocytes (AID 1919968; active means well fitted curve in the direction sought with a large enough effect in the repeat runs; an effect the other way counts as inactive or inconclusive; further: nearly all actives have a fitted effect of over 55% in size). Put shortly: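 Cells of the KeratinoSens line were plated at 1,500 per well and left for 5 h before compound transfer from DMSO stocks. After a 23 h incubation (37 C, 5% CO2), CellTiter-Fluor was added. Signal was taken as fluorescence intensity 1 h later.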
Background: Quantitative high-throughput screening tests each substance at several concentrations.

Test [2] is described as follows: Nuclear factor erythroid 2-related factor 2/antioxidant responsive element (Nrf2/ARE) small molecule agonists: luciferase reporter gene qHTS assay in human keratinocytes (AID 1919969). Further: nearly all actives have a fitted effect of over 35% in size. Further: potency means the concentration at half of the fitted maximal effect. A general note: In a reporter assay the amount or activity of a reporter protein is the signal.
The target of test [3] is Gonadotropin-releasing hormone receptor (Homo sapiens) (UniProt P30968). The test is described as follows: Human gonadotropin-releasing hormone receptor (GnRHR) small molecule agonists, calcium flux assay in GnRHR-HEK293 cells (AID 1920063). Further: nearly all actives have a fitted effect of over 35% in size. Put shortly:
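Compounds dissolved in DMSO are pin-transferred onto dye-loaded GnRHR-HEK293 cells, which were seeded 18 h before at 37 C/5% CO2. Calcium signal is read as fluorescence intensity at 1 s intervals for 3 min.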
Background: A change in cytosolic calcium serves as a functional read-out for many receptors and channels.

The target of test [4] is KiSS-1 receptor (Homo sapiens) (UniProt Q969F8). The test is described as follows: Human kisspeptin (KISS1R) small molecule agonists, calcium flux assay in KISS1R-HEK293 cells (AID 1920064; active means well fitted curve in the direction sought with a large enough effect in the repeat runs; an effect the other way counts as inactive or inconclusive). In short, it runs like this:
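Cell line: HEK293, stable human KISS1R. Dye loading 1 h at 37 C after 18 h culture. Read: kinetic fluorescence, 480/540 nm, 3 min at 1 s intervals.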

Test [5] in a line: G protein-coupled receptor (GPCR) small molecule agonists, calcium flux assay: HEK293 wild type cell line counter screen (AID 1920065). Put shortly: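 Tox21 10K compounds, 15 concentrations each in triplicate, pin-transferred in DMSO onto dye-loaded cells; kinetic read at 480/540 nm for 3 min, 1 s intervals.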
A short description of test [6]: p53 small molecule agonists, cell-based qHTS assay with human liver microsomes (AID 1963577).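 Further: p53 response element beta-lactamase reporter cells with liver microsomes plus NADPH.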 In short, it runs like this: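 Steps: plate p53RE-bla cells, incubate 5 h at 37 C; add compound in DMSO; add microsomes (0.5 mg/mL final) and NADPH (0.5 mg/mL final); incubate 16 h at 37 C; add LiveBLAzer, 2 h RT; read fluorescence.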
Test [7] is described as follows: p53 small molecule agonists, cell-based qHTS assay with rat liver microsomes (AID 1963578). Put shortly: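 Metabolic activation is supplied by rat liver microsomes with NADPH (each 0.5 mg/mL final). p53RE-bla cells incubate with compound 16 h at 37 C; reporter activity is measured by LiveBLAzer fluorescence.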
Test [8] in a line: p53 small molecule agonists, cell-based qHTS assay with human liver microsomes: qHTS cell viability counter screen (AID 1963579). Further: nearly all actives have a fitted effect of over 45% in size. Put shortly:
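After the 460/530 nm beta-lactamase read, CellTiter-Glo was added to the same wells and luminescence measured after 30 min at room temperature, giving viability of p53RE-bla cells treated 16 h with compounds plus microsomes and NADPH.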

Test [9] can be described thus: p53 small molecule agonists, cell-based qHTS assay with rat liver microsomes: qHTS cell viability counter screen (AID 1963580). Further: nearly all actives have a fitted effect of over 45% in size. Put shortly:
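Counter screen for cytotoxicity under metabolic activation: rat liver microsomes and NADPH, 0.5 mg/mL final each, added with compounds to p53RE-bla HCT-116 cells; 16 h at 37 C, then ATP luminescence read.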

Test [10] is described as follows: p53 small molecule agonists, cell-based qHTS assay: qHTS cell viability counter screen (AID 1963581). Further: nearly all actives have a fitted effect of over 45% in size. Put shortly:
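ATP content measured by luminescence in HCT-116 p53RE-bla cells treated 16 h at 37 C, same wells as the reporter screen.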

Test [11] can be described thus: p53 small molecule agonists, cell-based qHTS assay (AID 1963582; active means well fitted activation curve with a large enough effect in the signal ratio in the repeat runs, not every such curve was filed as active; the % refers to the signal ratio). In short, it runs like this:
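16 h compound exposure (37 C) of p53 response element–bla cells, preceded by 5 h recovery at 37 C/5% CO2; read-out via LiveBLAzer B/G FRET substrate, 2 h RT, fluorescence intensity.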

Test [12] addresses 5-hydroxytryptamine receptor 2A (Homo sapiens) (UniProt P28223). The test is described as follows: 5-hydroxytryptamine receptor 2A (HTR2A) small molecule agonists, cell-based qHTS assay (AID 1963587). Further: nearly all actives have a fitted effect of over 30% in size. In short, it runs like this:
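HTR2A-CHO cells, plated 18 h at 37 C/5% CO2, dye-loaded 1 h at 37 C; compounds in DMSO added by pin tool (agonist mode). Intracellular calcium flux read as kinetic fluorescence on FDSS over 2 min at 1 s intervals.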

The target of test [13] is Muscarinic acetylcholine receptor M1 (Homo sapiens) (UniProt P11229). Description: Cholinergic receptor muscarinic 1 (CHRM1) small molecule antagonists, cell-based qHTS assay (AID 1963588). Further: nearly all actives have a fitted effect of over 40% in size. In short, it runs like this: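 Compounds were tested at 15 concentrations in three independent runs. Dye-loaded CHRM1-CHO cells were exposed 5 min at room temperature before stimulation by acetylcholine added at 50nM. Intracellular calcium was read kinetically on FDSS for 3 min.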

For test [14] the target is unchanged. Description: Cholinergic receptor muscarinic 1 (CHRM1) small molecule agonists, cell-based qHTS assay (AID 1963589). Further: nearly all actives have a fitted effect of over 35% in size. Put shortly: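 Homogeneous fluorescence calcium flux, agonist mode. Human M1-expressing CHO cells; compound dosed at 15 concentrations, three independent runs; signal sampled every 1 sec.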
Test [15] is described as follows: cAMP Responsive Elements (CRE) small molecule agonists, cell-based qHTS assay (AID 1963590). Put shortly: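 HEK 293T cells stably bearing CRE-bla were plated at 2,000 cells per well and rested 18 h. Compounds, positive controls or DMSO were added for 3 h at 37 C. LiveBLAzer B/G substrate was then loaded for 2 h at room temperature.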
Test [16] can be described thus: cAMP Responsive Elements (CRE) small molecule antagonists, cell-based qHTS assay (AID 1963591; active means well fitted inhibition curve with a large enough effect in the signal ratio in the repeat runs, not every such curve was filed as active; the % refers to the signal ratio). In short, it runs like this:
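First, CRE-bla HEK293T cells settled 18 h at 37 C. Next, compound and 0.25 uM final NKH477 were applied for 3 h. Last, LiveBLAzer B/G substrate was loaded for 2 h at room temperature.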

The target of test [17] is Beta-2 adrenergic receptor (Homo sapiens) (UniProt P07550). Description: Adrenergic beta2 receptor (ADRB2) small molecule antagonists, cell-based qHTS assay (AID 1963592). Further: series mostly up to about 92 µM; nearly all actives have a fitted effect of over 50% in size. In short, it runs like this:
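Assay format: CHO-ADRB2 cells, 18-20hr seeding at 37C/5% CO2, then compound plus 1nM isoproterenol agonist mix for 0.5hr RT. Homogeneous time-resolved fluorescence cAMP detection after 1hr, expressed as 665/615 nm ratio.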

The target of test [18] is D(2) dopamine receptor (Homo sapiens) (UniProt P14416). The test is described as follows: Dopamine D2 receptor (DRD2) small molecule agonists, cell-based qHTS assay (AID 1963594). Further: nearly all actives have a fitted effect of over 35% in size. Put shortly:
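HEK293 cells stably expressing DRD2 were cultured 24 h at 37 C, then given Ro20-1724 (0.1 mM final) and compounds for 10 min at room temperature. NKH477 (200nM) was then added for 30 min. cAMP was read by HTRF.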

Test [19] deals with Beta-2 adrenergic receptor (Homo sapiens) (UniProt P07550). Description: Adrenergic beta2 receptor (ADRB2) small molecule agonists, cell-based qHTS assay (AID 1963593).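 Further: CHO cells stably overexpressing human ADRB2.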 In short, it runs like this: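 CHO cells stably over-expressing ADRB2 were plated overnight at 37C, then dosed with compounds plus a stimulation mix containing 100uM IBMX and 25uM Ro-20-1724 for 0.5hr at room temperature. cAMP was measured by HTRF competition, 1hr.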

The target in test [20] is D(2) dopamine receptor (Homo sapiens) (UniProt P14416). The test is described as follows: Dopamine D2 receptor (DRD2) small molecule antagonists, cell-based qHTS assay (AID 1963595; active means well fitted inhibition curve with a large enough effect in the signal ratio in the repeat runs, with a control signal flat; the % refers to the signal ratio). Put shortly:
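In this cell-based antagonist screen, compounds act for 10 min at room temperature before a 30 min challenge with 12 nM quinpirole and 200 nM NKH477. cAMP is quantified by HTRF competition in DRD2-HEK293 cells containing 0.1 mM Ro20-1724.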

Unmarked numbers belong to inactive results. Records with an inconclusive call do not appear. Calls of active or inactive are those of the source. Unless noted, the call rests on the fitted dose curve.

Sequence of D(2) dopamine receptor (Homo sapiens) (P14416 whole entry, looked up): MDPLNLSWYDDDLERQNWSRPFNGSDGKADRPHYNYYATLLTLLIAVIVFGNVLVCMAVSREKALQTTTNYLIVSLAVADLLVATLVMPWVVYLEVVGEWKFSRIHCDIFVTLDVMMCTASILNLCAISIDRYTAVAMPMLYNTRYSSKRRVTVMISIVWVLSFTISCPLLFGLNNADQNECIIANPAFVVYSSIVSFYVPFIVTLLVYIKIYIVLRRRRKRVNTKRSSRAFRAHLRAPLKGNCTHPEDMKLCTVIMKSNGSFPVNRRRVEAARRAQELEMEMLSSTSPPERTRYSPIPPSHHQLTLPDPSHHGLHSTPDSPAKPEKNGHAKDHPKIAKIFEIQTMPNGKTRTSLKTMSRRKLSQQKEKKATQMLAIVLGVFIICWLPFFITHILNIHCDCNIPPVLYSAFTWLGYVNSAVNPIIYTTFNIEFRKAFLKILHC
Sequence of Gonadotropin-releasing hormone receptor (Homo sapiens) (P30968 whole entry, looked up): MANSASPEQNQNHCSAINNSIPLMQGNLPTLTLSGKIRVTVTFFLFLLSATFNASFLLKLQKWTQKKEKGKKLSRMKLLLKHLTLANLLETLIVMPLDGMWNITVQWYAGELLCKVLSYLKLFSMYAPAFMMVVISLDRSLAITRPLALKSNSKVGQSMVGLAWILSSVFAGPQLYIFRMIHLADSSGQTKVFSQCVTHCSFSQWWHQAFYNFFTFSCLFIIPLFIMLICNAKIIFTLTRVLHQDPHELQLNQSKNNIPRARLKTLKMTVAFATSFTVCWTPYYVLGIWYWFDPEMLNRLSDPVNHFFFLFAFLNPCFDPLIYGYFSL
Sequence of KiSS-1 receptor (Homo sapiens) (Q969F8 whole entry, looked up): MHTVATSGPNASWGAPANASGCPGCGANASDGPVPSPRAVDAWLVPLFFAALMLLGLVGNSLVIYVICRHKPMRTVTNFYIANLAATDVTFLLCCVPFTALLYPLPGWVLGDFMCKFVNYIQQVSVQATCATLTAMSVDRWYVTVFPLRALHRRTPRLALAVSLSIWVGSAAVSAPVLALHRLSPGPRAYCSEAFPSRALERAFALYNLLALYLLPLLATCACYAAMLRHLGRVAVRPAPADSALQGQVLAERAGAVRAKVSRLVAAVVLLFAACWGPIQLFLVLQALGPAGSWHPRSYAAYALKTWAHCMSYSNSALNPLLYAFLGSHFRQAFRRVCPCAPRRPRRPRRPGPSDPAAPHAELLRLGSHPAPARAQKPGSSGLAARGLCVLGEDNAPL
Sequence of Beta-2 adrenergic receptor (Homo sapiens) (P07550 whole entry, looked up): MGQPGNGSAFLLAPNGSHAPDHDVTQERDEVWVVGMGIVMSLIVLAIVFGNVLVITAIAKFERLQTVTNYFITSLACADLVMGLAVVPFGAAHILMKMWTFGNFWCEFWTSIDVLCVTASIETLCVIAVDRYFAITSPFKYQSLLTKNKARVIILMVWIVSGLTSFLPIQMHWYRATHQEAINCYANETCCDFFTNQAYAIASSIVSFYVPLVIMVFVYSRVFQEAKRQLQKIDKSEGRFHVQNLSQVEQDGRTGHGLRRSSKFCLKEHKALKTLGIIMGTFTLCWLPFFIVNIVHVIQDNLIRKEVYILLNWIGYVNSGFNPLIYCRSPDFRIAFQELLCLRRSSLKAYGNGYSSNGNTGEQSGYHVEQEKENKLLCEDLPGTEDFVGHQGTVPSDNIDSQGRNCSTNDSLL
Sequence of Muscarinic acetylcholine receptor M1 (Homo sapiens) (P11229 whole entry, looked up): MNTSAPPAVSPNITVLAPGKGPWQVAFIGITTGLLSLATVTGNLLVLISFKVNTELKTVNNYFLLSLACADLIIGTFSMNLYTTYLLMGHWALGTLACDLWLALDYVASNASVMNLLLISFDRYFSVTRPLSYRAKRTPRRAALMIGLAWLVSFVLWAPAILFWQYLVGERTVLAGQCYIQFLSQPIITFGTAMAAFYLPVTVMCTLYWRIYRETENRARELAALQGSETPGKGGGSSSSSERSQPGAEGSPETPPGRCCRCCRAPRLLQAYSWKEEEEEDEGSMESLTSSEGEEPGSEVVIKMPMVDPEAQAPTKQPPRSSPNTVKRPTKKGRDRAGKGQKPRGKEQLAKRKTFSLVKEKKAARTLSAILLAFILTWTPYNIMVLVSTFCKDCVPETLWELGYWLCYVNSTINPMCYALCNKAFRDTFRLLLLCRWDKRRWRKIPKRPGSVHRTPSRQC
Sequence of 5-hydroxytryptamine receptor 2A (Homo sapiens) (P28223 whole entry, looked up): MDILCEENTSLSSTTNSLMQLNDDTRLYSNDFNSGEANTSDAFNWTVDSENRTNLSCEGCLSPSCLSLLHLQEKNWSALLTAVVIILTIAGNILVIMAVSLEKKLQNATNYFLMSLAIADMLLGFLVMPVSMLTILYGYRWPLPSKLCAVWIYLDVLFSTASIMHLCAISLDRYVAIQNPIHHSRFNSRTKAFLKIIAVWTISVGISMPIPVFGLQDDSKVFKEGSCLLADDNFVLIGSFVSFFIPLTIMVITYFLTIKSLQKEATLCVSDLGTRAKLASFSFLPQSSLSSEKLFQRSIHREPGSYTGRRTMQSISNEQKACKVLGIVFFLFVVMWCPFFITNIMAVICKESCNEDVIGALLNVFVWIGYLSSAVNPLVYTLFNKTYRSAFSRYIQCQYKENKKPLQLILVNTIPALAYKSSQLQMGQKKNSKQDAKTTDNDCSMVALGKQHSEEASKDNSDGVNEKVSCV

`C=C(C)C(=O)OCCCCCCCCCCOC(=O)C(=C)C`: the Potency result in [1], in test [2], in test [3], in [6], in [7] and in test [8] was “inactive” throughout. Also, the Potency entry in test [9], in test [10], in [11], in test [12], in test [13] and in [14] was “inactive” throughout. Also, the Potency entry in test [15], in [16], in [17] and in test [18] was “inactive” throughout. The result in test [4] and in test [5] was inactive.

On to `Brc1ccc(-c2ccccc2)cc1`, for which the Potency entry in [1], in test [2], in test [3], in [6], in test [7] and in test [8] was “inactive” throughout. The Potency entry in test [9], in test [10], in test [11], in test [12], in test [13] and in [14] was “inactive” throughout. The Potency result in [15], in test [16], in test [17], in [19], in [18] and in [20] was “inactive” throughout. The outcome in test [4] and in test [5] was inactive.

Take `CC1(c2ccccc2)OC(C(=O)O)=CC1=O` (stereo not drawn): the Potency result in [1], in test [2], in test [3], in [6], in [7] and in test [8] was “inactive” throughout. Further, the Potency entry in test [9], in test [10], in test [11], in test [12], in test [13] and in test [14] was “inactive” each time. Also, the Potency result in test [15], in test [16], in [17], in [19], in [18] and in [20] was “inactive” throughout. For the same compound, the outcome in test [4] and in test [5] was inactive.

As to `COCCOCC(OC)OC`, the Potency entry in test [1], in test [2], in test [3], in [6], in test [7] and in test [8] was “inactive” throughout. Also, the Potency result in [9], in test [10], in test [11], in [12], in test [13] and in test [14] was “inactive” throughout. The Potency entry in test [15], in [16], in test [17], in test [18] and in [20] was “inactive” in each case. Moreover, the result in test [4] and in test [5] was inactive.

For `NC(=O)c1ncn([C@@H]2O[C@H](CO)[C@@H](O)[C@H]2O)c1N`, the Potency entry in test [1], in test [2], in test [3], in test [6], in [7] and in test [8] was “inactive” in each case. Further, the Potency result in test [9], in test [10], in test [11], in test [12], in test [13] and in test [14] was “inactive” throughout. Moreover, the Potency entry in test [15], in [16], in [17], in test [18] and in test [20] was “inactive” each time. Further, the outcome in test [4] and in test [5] was inactive.

`Nc1cc(S(=O)(=O)O)ccc1O`: the Potency entry in test [1], in test [2], in test [3], in test [6], in [7] and in [8] was “inactive” each time. The Potency result in test [9], in test [10], in [11], in test [12], in [13] and in [14] was “inactive” in each case. The Potency entry in test [15], in test [16], in test [17], in [18] and in test [20] was “inactive” each time. Moreover, the outcome in test [4] and in [5] was inactive.

For `O=C(CS)Nc1ccccc1`, the Potency result in [1], in test [3], in [6], in test [7], in [8] and in test [9] was “inactive” each time. Also, the Potency entry in test [10], in [11], in test [12], in test [13], in [14] and in test [15] was “inactive” each time. For the same compound, the Potency entry in test [16], in test [17] and in [18] was “inactive” throughout. The Potency in test [2] was 29.8 µM (active). Besides, the outcome in [4] and in test [5] was inactive.
